Measurements published in PubChem BioAssay AID449762 (Southern Research Specialized Biocontainment Screening …, 2010).
Out of some 330,000 compounds screened, about 1,900 (0.58%) were called active. Roughly 4% stayed inconclusive and do not appear here. The list is a sample of the results. Results with a measured potency or affinity are listed apart. A number with no mark means an inactive call. Rule as the data show it: inconclusive = inhibition above about 70% without an active follow-up result; inactive = below that.

Assay: M. tuberculosis growth inhibition, HTS (AID 449762);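 also: bacterial growth assessed after seven days of incubation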
Conditions: M. tuberculosis H37Rv growth inhibition, 7H9 media; at 25 µM; hits give high values

Compound | inhibition
C=CCSC1=N/C(=C/c2ccsc2)C(=O)N1c1ccccc1 | -5.05%
Cc1cc(C)n(-c2ccc(C(=O)Nc3ccc4c(c3)OCO4)cc2)n1 | 12.7%
Cc1cc(C)n(-c2ccc(C(=O)NCc3ccc4c(c3)OCO4)cc2)n1 | 8.5%
COc1ccc(CCNC(=O)CCc2nc3sc4c(c3c(=O)[nH]2)CCCC4)cc1 | -1.73%
CCCCC(CC)COC(=O)CCCCC(=O)OCC(CC)CCCC (configuration not stated) | 12.3%
CCCCC(CC)CO (configuration not stated) | -4.02%
Cc1csc(NC(=O)c2cccs2)n1 | -0.19%
Nc1cc(N2CCCCCC2)c2nonc2c1[N+](=O)[O-] | -8.43%
Nc1ccc2nonc2c1[N+](=O)[O-] | -0.05%
COc1cccc2sc(N(CCN(C)C)C(=O)/C=C/c3cccs3)nc12 | 8.94%
Cc1cccc2sc(N(CCN(C)C)C(=O)/C=C/c3cccs3)nc12 | 51.5%
CN(CC(=O)Nc1ccc(S(=O)(=O)N2CCCC2)cc1)Cc1ccc(Cl)cc1Cl | -3.94%
O=C(CCC(=O)N(CC(=O)NC1CCCC1)Cc1ccc(F)cc1)Nc1nccs1 | 7.88%
O=C(NC1CC1)c1cccc(S(=O)(=O)Nc2ccccc2F)c1 | -4.2%
CCN(CC)c1ccc(/C=N/Nc2nc3ccccc3[nH]2)c(O)c1 | 19.6%
CCN(CC)c1ccc2cc(-c3nc4ccccc4[nH]3)c(=O)oc2c1 | 4.76%
O=c1c2oc3ccccc3c2[nH]c(=S)n1-c1ccc(F)cc1 | 0.38%
Cc1ccc(C2Oc3ccccc3C3=C2C(c2cccs2)n2ncnc2N3)cc1 (configuration not stated) | 55.2%
Fc1ccc(C2C3=C(Nc4ncnn42)c2ccccc2OC3c2ccncc2)cc1 (configuration not stated) | -5.07%
C/C=C\C=C\C(=O)N1CC2(CC(c3cccc(NC(=O)COc4ccc(Cl)cc4)c3)=NO2)C[C@H]1C(N)=O (some centres not stated) | 23.8%
COc1c(C)cc(C(=O)C2CCCN(Cc3ccc(Oc4ncccn4)cc3)C2)cc1C (configuration not stated) | 7.33%
COc1cccc(C(=O)C2CCCN(Cc3ccccn3)C2)c1 (configuration not stated) | 33.9%
COc1ccc(N2CCN(CCNC(=O)c3ccc(NC(=O)C4CCCO4)cc3)CC2)cc1 (configuration not stated) | -2.8%

Compound | inhibition
CC1CCN(C2=NC(=O)/C(=C/c3cn[nH]c3-c3ccccc3)S2)CC1 | 12.8%
O=C1N=C(N2CCCC2)S/C1=C\c1cn[nH]c1-c1ccccc1 | -6.16%
CCOC(=O)c1[nH]c2c(c1-c1ccccc1)C(=O)CC(c1ccccc1)C2 (configuration not stated) | 3.2%
Nc1nc2ccccc2n1CCN1CCCC1 | -1.87%
CC(C)(C)c1ccc(C(=O)O)c(C(=O)c2ccccc2)c1 | -4.75%
Brc1cnc2nc(SC/C=C/c3ccccc3)[nH]c2c1 | -5.71%
COc1cccc(C(=O)NCC2CCN(c3ccc(S(=O)(=O)N4CCOCC4)cc3)CC2)c1 | -13.8%
COc1ccccc1C(=O)NCC1CCN(c2ccc(S(=O)(=O)N3CCOCC3)cc2)CC1 | 2.24%
CC(=O)NS(=O)(=O)c1ccc(NS(=O)(=O)c2ccccc2[N+](=O)[O-])cc1 | 3.53%
CCCCNC(=O)CN(c1cc(C(F)(F)F)ccc1Cl)S(C)(=O)=O | -6.63%
CCN(CC)CCCC(C)NC(=O)c1ccc(C(F)(F)F)cc1 (configuration not stated) | -7.51%
O=C(CCN1CCCC1)Nc1ccccc1 | 22.9%
Cc1ccc(C)c(N2CCN(C(=S)Nc3ccc4nc(N5CCOCC5)cc(C)c4c3)CC2)c1 | -4.9%
Cc1cc(N2CCN(C)CC2)nc2ccc(NC(=S)N3CCCCCC3)cc12 | 3.75%
CCN(CCCNC(=O)CNC(=O)c1nn(-c2ccc(OC)cc2)c(=O)c2ccccc12)c1cccc(C)c1 | 8.46%
Cc1cc2c(cc1C)CSC(c1ccccc1O)SC2 | 13.6%
Cc1cc2c(cc1C)CSC(c1ccc3ccccc3c1O)SC2 | -4.57%
CCOc1ccc2oc(=O)cc(CN3CCN(C(=O)c4ccco4)CC3)c2c1 | 4.6%
CN1/C(=C\C(=O)C[n+]2cccc(C(N)=O)c2)C(C)(C)c2ccccc21 | 0.09%
Cn1c(N)c(C(=O)COC(=O)c2ccco2)c(=O)n(C)c1=O | 1.11%
Cc1ccc[n+](CC(=O)/C=C2\N(C)c3ccccc3C2(C)C)c1 | -2.49%
Cn1c(N)c(C(=O)COC(=O)c2ccc(Br)o2)c(=O)n(C)c1=O | 1.58%
CN1/C(=C\C(=O)COC(=O)c2ccco2)C(C)(C)c2ccccc21 | 0.58%

Compound | inhibition
CN1/C(=C\C(=O)COC(=O)c2ccc(O)cc2)C(C)(C)c2ccccc21 | -3.13%
COc1ccc(Cl)cc1NC(=O)CSc1nnc(-c2ccco2)o1 | -2.66%
O=C(OCC(=O)N1CCCCC1)c1c[nH]c(=O)[nH]c1=O | -1.77%
COc1ccccc1C(=O)NC(CCSC)C(=O)NNC(=O)c1ccccc1O (configuration not stated) | -6.8%
CC(C)(C)C(=O)O/N=C(\N)c1ccc(Oc2cc(Cl)cc(Cl)c2)c([N+](=O)[O-])c1 | 0.8%
CCCCN1CC(O)=C(c2nc3ccccc3[nH]2)C1=N | -10.6%
COc1ccc(NC(=O)N(C)C[C@H]2Oc3ccc(NC(=O)Cc4ccccc4)cc3C(=O)N([C@H](C)CO)C[C@@H]2C)cc1 | -4.97%
COc1ccc(C(=O)NCC(c2ccc3c(c2)OCO3)N2CCN(c3ccc(OC)cc3)CC2)cc1 (configuration not stated) | 7.52%
O=C(COc1ncnc2cc([N+](=O)[O-])ccc12)NC1CCCCC1 | -3.77%
CCOC(=O)c1ccc(NC(=O)CSc2nc(C)nc3c2c(=O)n(C)c(=O)n3C)cc1 | -9.19%
CCCC/C(=N/O)c1c(C)[nH]c2ccccc12 | -0.42%
CCc1sc2nc(SCC(=O)Nc3cc(C)on3)n(-c3cccc(OC)c3)c(=O)c2c1C | -0.05%
Cc1c(NC(=O)c2noc3c2CCc2ccccc2-3)c(=O)n(-c2ccccc2)n1C | 43%
COc1ccc2c(c1)CCc1c(C(=O)Nc3c(C)nn(Cc4ccccc4)c3C)noc1-2 | 0.29%
CC(C)(C)c1nnc(NC(=O)CCS(=O)(=O)Cc2ccccc2)s1 | -8.95%
O=C(Cc1ccc(Br)cc1)NC1CCSC1=O (configuration not stated) | -3.33%
O=C(c1cccs1)N1CCN(c2cccc(Cl)c2)CC1 | 0.26%
O=C(Cn1ccsc1=NC(=O)C(F)(F)F)c1ccccc1 | -3.48%
CC(=O)NC12CC3CC(C1)CC(C(=O)Nc1nc4ccc(S(C)(=O)=O)cc4s1)(C3)C2 | -8.67%
CC(=O)NC12CC3CC(C1)CC(C(=O)Nc1nccs1)(C3)C2 | -0.32%
Cc1ccc2c(c1)c(C1=NC(=S)NC1=O)c(O)n2C | -2.95%
Cn1c(O)c(C2=c3ccccc3=NC2=O)[nH]c1=S | 37%
C/C(=N\NC(=O)c1ccc(Cn2cc([N+](=O)[O-])cn2)o1)c1cccc(NC(=O)c2cccnc2)c1 | -0.38%

Compound | inhibition
Clc1cccc(C2Nc3cccc4cccc(c34)N2)c1 | 11.6%
O=C(c1ccccc1)c1ccc(OCCCN2CCCC2)cc1 | -9.38%
O=C(c1ccccc1)c1ccc(OCCCCN2CCCCC2)cc1 | 3.79%
Cc1nc(Nc2ccccc2)sc1C(=O)Nc1ccccc1 | 7.98%
Cc1nc(Nc2c(Cl)cccc2Cl)sc1C(=O)Nc1ccccc1 | 12%
CC(NC(=O)/C(C#N)=C/c1cccs1)c1ccccc1 (configuration not stated) | -1.56%
CCOCCN1CCN(c2nnc3n2-c2ccc(Cl)cc2C(c2ccccc2Cl)=NC3)CC1 | 4.83%
Clc1ccc2c(c1)C(c1ccccc1Cl)=NCc1nnc(Br)n1-2 | 6.91%
Cn1c(=O)c2c(nc(SCCN3CCOCC3)n2C)n(C)c1=O | 1%
O=C(CCc1ccc(Oc2cc([N+](=O)[O-])cc([N+](=O)[O-])c2)cc1)NC1CCCC1 | 30.8%
O=C(c1ccc(Oc2ccc([N+](=O)[O-])cc2)cc1)N1CCCCCC1 | 20.3%
Cc1cc(C)nc(OC(C(=O)O)C(OCC(C)C)(c2ccccc2)c2ccccc2)n1 (configuration not stated) | -3.41%
Cc1cccc(C(=O)NC2CC(C)(C)NC(C)(C)C2)c1 | -6.34%
Cc1ccc(S(=O)(=O)/N=C2/NC(=O)/C(=C/c3ccc(Br)o3)S2)cc1 | -2.8%
COC(=O)c1ccc(CSc2nnc(CNC(=O)c3ccccc3F)o2)o1 | 4.26%
CCc1c(C2(O)CCCCC2)[nH]c2ccc(C#N)cc12 | 5.4%
Cc1c(C2(O)CCCCC2)[nH]c2cc(C(F)(F)F)ccc12 | 15.3%
Cc1nn(S(=O)(=O)c2ccc(C(C)C)cc2)c(C)c1S(=O)(=O)N1CCOCC1 | -4.31%
Cc1nn(CC(=O)NCCCN2C(C)CCCC2C)c(=O)c2cc3occc3n12 (configuration not stated) | 5.96%
CCCn1c(CC)nc([N+](=O)[O-])c1Sc1ccc(C)cc1 | -12%
CCCc1nc([N+](=O)[O-])c(S(=O)(=O)c2ccccc2)n1CC(C)C | 10%
CN(CC(=O)Nc1ccc(OC(F)(F)F)cc1)C(=O)/C=C/c1ccco1 | 5.57%
Cc1ccc(NC(=O)CN(C)C(=O)/C=C/c2ccc3c(c2)OCO3)cc1 | 6.72%
